# Measured values taken from PubChem BioAssay (EPA / NIEHS).
# Results filed as inconclusive are left out. The source made the active and inactive calls. The calls were made as follows, unless noted: active = hit-call score of the fitted dose curve at least 0.9, where 1 is the maximum; inactive = score below 0.9.
# How the values were obtained:
# [1] = molecular target: Glucocorticoid receptor (Homo sapiens) (UniProt P04150); experiment: ATG_GR_TRANS: Attagene TRANS-FACTORIAL HepG2 Assay for human Glucocorticoid Receptor (GR) (AID 2282978; active = hit-call score of the fitted dose curve at least 0.9, where 1 is the maximum;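 also: activators score as hits since higher reporter transcript over DMSO is fitted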); conditions: HepG2 Attagene TRANS GR reporter, mRNA transcription
# Outline: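 HepG2 cells transiently transfected with multiplexed reporter units in which chimeric NR-GAL4 proteins drive GAL4-UAS reporters; 24 h compound exposure. Reporter mRNA measured by RT-PCR, 6-FAM labelling, HpaI digestion and capillary electrophoresis; gain-of-signal fitted versus DMSO.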
# [2] = molecular target: Oxysterols receptor LXR-alpha (Homo sapiens) (UniProt Q13133); experiment: ATG_LXRa_TRANS: Attagene TRANS-FACTORIAL HepG2 Assay for human Liver X Receptor alpha (LXRa) (AID 2282980; active = hit-call score of the fitted dose curve at least 0.9, where 1 is the maximum); conditions: HepG2 Attagene TRANS reporter, LXRa transactivation
# Outline: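 Transfect HepG2 with GAL4-UAS multiplex reporter constructs (TRANS format, chimeric receptor-GAL4); treat 24 h; extract RNA, reverse-transcribe, PCR-amplify, FAM-label, HpaI-digest; resolve fragments by capillary electrophoresis. Upward response vs DMSO.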
# [3] = molecular target: Hepatocyte nuclear factor 4-alpha (Homo sapiens) (UniProt P41235); experiment: ATG_HNF4a_TRANS: Attagene TRANS-FACTORIAL HepG2 Assay for human Hepatocyte Nuclear Factor 4 alpha (HNF4a) (AID 2282982; active = hit-call score of the fitted dose curve at least 0.9, where 1 is the maximum); conditions: HepG2 HNF4a transactivation reporter, mRNA readout
# Outline: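 In this trans-factorial format, a chimeric HNF4a-GAL4 fusion drives a GAL4-UAS reporter in transfected HepG2 liver cells. After 24 h treatment, reporter mRNA induction is measured by RT-PCR with capillary electrophoresis, relative to DMSO.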
# [4] = ATG_M_06_TRANS: Attagene TRANS-FACTORIAL HepG2 Assay for M06 Transcription Factor (Internal Marker) (AID 2282983; active = hit-call score of the fitted dose curve at least 0.9, where 1 is the maximum); conditions: HepG2 Attagene TRANS M06 internal marker reporter
# Outline: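 Background control endpoint: reporter mRNA from transiently transfected HepG2 after 24 h dosing, detected by RT-PCR with capillary electrophoresis fluorescence. Analysed for gain versus DMSO.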
# [5] = molecular target: Transcriptional activator Myb (Homo sapiens) (UniProt P10242); experiment: ATG_Myb_CIS: Attagene CIS-FACTORIAL HepG2 Assay for human Myeloblastosis (Myb) Proto-Oncogene Transcription Factor (AID 2282986); conditions: HepG2 Attagene CIS-FACTORIAL Myb reporter transcription; actives raise or lower the signal
# Outline: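 HepG2 cells were transiently transfected with cis-regulated multiple reporter transcription units reflecting endogenous Myb activity, then exposed to compound for 24 hours. Reporter mRNA was measured by RT-PCR with capillary electrophoresis; bidirectional fitting versus DMSO baseline.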
# [6] = molecular target: Nuclear respiratory factor 1 (Homo sapiens) (UniProt Q16656); experiment: ATG_NRF1_CIS: Attagene CIS-FACTORIAL HepG2 Assay for human Nuclear Respiratory Factor 1 (NRF1) Orphan Gene (AID 2282987); conditions: HepG2 NRF1 cis-element reporter, Attagene multiplex; actives raise or lower the signal
# Outline: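 HepG2 cells transiently transfected with multiple reporter transcription units under cis-regulatory promoter control, so endogenous transcription-factor activity is read. After 24 h compound exposure, reporter mRNA quantified by RT-PCR, fluorescent labelling, HpaI digestion and capillary electrophoresis; bidirectional fitting versus DMSO.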
# [7] = ATG_NFI_CIS: Attagene CIS-FACTORIAL HepG2 Assay for human Nuclear Factor I (NFI) (AID 2282989); conditions: HepG2 cis-regulatory reporter, NFI response element transcription; actives raise or lower the signal
# Outline: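 After transient transfection of HepG2 with cis-promoter reporter constructs and 24 h dosing, RNA is reverse-transcribed, amplified, 6-FAM end-labelled and HpaI-digested before capillary analysis. Bidirectional curve fitting against DMSO.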
# [8] = molecular target: Myc proto-oncogene protein (Homo sapiens) (UniProt P01106); experiment: ATG_Myc_CIS: Attagene CIS-FACTORIAL HepG2 Assay for human Myelocytomatosis (Myc) Proto-Oncogene Transcription Factor (AID 2282990); conditions: HepG2, Attagene cis-reporter transcription factor activity; actives raise or lower the signal
# Outline: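 HepG2 cells transiently transfected with multiple cis-promoter-driven reporter transcription units, so endogenous TF activity is read. After 24 h compound exposure, reporter mRNA was quantified by RT-PCR, 6-FAM labelling, HpaI digestion and capillary electrophoresis; bidirectional fit versus DMSO.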
# [9] = ATG_NF_kB_CIS: Attagene CIS-FACTORIAL HepG2 Assay for human Nuclear Factor Kappa B (NF-kB) (AID 2282991); conditions: HepG2 Attagene cis-factorial NF-kB reporter mRNA; actives raise or lower the signal
# Outline: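 HepG2 cells transiently transfected with multiplexed cis-element reporter units measuring endogenous transcription factor activity; reporter mRNA read 24 h after dosing by RT-PCR, fluorescent labelling, HpaI digestion and capillary electrophoresis. Bidirectional fit against DMSO baseline.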
# [10] = ATG_Oct_MLP_CIS: Attagene CIS-FACTORIAL HepG2 Assay for human Octamer-Binding Transcription Factor (Oct) (AID 2282993); conditions: HepG2 Attagene cis-factorial Oct reporter, mRNA; actives raise or lower the signal
# Outline: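 Cells of the HepG2 line express promoter-controlled reporter sequences whose mRNA levels, after 24 h treatment, are measured by RT-PCR and capillary electrophoresis. Increases and decreases are scored relative to DMSO.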
# [11] = molecular target: Cellular tumor antigen p53 (Homo sapiens) (UniProt P04637); experiment: ATG_p53_CIS: Attagene CIS-FACTORIAL HepG2 Assay for human p53 Transcription Factor (AID 2282994); conditions: HepG2 p53 cis-element reporter, Attagene mRNA; actives raise or lower the signal
# Outline: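 In HepG2 cells, reporter transcription units under cis-regulatory promoters were transiently introduced. Following 24 h treatment, RNA was processed to labelled, digested cDNA fragments read by capillary electrophoresis; fitting was bidirectional versus DMSO.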
# [12] = molecular target: Bile acid receptor (Homo sapiens) (UniProt Q96RI1); experiment: ATG_FXR_TRANS: Attagene TRANS-FACTORIAL HepG2 Assay for Farnesoid X Receptor (FXR) (AID 2282979; active = hit-call score of the fitted dose curve at least 0.9, where 1 is the maximum;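 also: hits raise reporter mRNA above DMSO so AC50 marks FXR activation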); conditions: HepG2 Attagene TRANS FXR-GAL4 reporter transcription
# Outline: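 Transient transfection of HepG2 with multiplexed GAL4-UAS reporter units; exogenous FXR-GAL4 chimera. Dose 24 h → TriZol RNA → oligo(dT) RT → PCR, 6-FAM primer extension, HpaI cut → CE. Gain vs DMSO.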
# [13] = ATG_NRF2_ARE_CIS: Attagene CIS-FACTORIAL HepG2 Assay for human Nuclear Factor Erythroid 2 Related Factor 2 (NFR2) response to Antioxidant Response Elements (ARE) (AID 2282992); conditions: HepG2 Attagene ARE/NRF2 reporter, transcription factor activity; actives raise or lower the signal
# Outline: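 Using transiently transfected HepG2 cells exposed for 24 h, reporter mRNA levels were determined by RT-PCR with fluorescent primer extension and capillary electrophoresis, analysed for gain or loss of signal against DMSO.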
# [14] = BSK_3C_TissueFactor: BioMAP Diversity Plus: 3C Assay for Tissue Factor Biomarker Activity (AID 2282997); conditions: BioMAP 3C HUVEC, tissue factor biomarker readout; actives raise or lower the signal
# Outline: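 After a 24 h chemical exposure of primary human umbilical vein endothelial cells, Tissue Factor levels were quantified by ELISA.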
# [15] = BSK_3C_VCAM1: BioMAP Diversity Plus: 3C Assay for Vascular cell adhesion molecule 1 (VCAM1) Biomarker Activity (AID 2282999); conditions: BioMAP 3C HUVEC, VCAM1 ELISA, cytokine-stimulated; actives raise or lower the signal
# Outline: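 Vascular primary endothelium (human umbilical vein) was exposed to chemicals and assayed 24 h later. VCAM-1 levels came from ELISA, with DMSO serving as baseline for bidirectional fitting.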
# [16] = molecular target: Oxysterols receptor LXR-beta (Homo sapiens) (UniProt P55055); experiment: ATG_LXRb_TRANS: Attagene TRANS-FACTORIAL HepG2 Assay for human Liver X Receptor beta (LXRb) (AID 2282981; active = hit-call score of the fitted dose curve at least 0.9, where 1 is the maximum); conditions: HepG2 Attagene TRANS GAL4-LXRb reporter, mRNA
# Outline: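 Measures induction of a Gal4-driven reporter transcript in HepG2 cells expressing an exogenous LXRb-Gal4 fusion. Cells are exposed to compound for 24 h before RNA isolation and RT-PCR with capillary electrophoresis detection.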
# [17] = ATG_M_32_TRANS: Attagene TRANS-FACTORIAL HepG2 Assay for M32 Transcription Factor (Internal Marker) (AID 2282984; active = hit-call score of the fitted dose curve at least 0.9, where 1 is the maximum;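 also: transcript level of a background control reporter unit measured by RT-PCR and capillary electrophoresis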); conditions: HepG2 Attagene TRANS M32 internal marker reporter
# Outline: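 After 24 h dosing of transfected HepG2 cells, total RNA was reverse-transcribed, reporter sequences PCR-amplified, 6-FAM labelled by primer extension and HpaI-digested before capillary electrophoresis. Signal increase over DMSO was fitted.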
# [18] = BSK_3C_uPAR: BioMAP Diversity Plus: 3C Assay for Urokinase-type plasminogen activator receptor (uPAR) Biomarker Activity (AID 2282998); conditions: BioMAP 3C HUVEC, uPAR biomarker ELISA; actives raise or lower the signal
# Outline: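 Endothelial primary cells of human umbilical vein origin received test chemical; 24 h later uPAR was assayed by ELISA. Fitting was bidirectional, DMSO as negative control.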
# [19] = molecular target: Nuclear receptor subfamily 4 group A member 2 (Homo sapiens) (UniProt P43354); experiment: ATG_NURR1_TRANS: Attagene TRANS-FACTORIAL HepG2 Assay for human Nuclear Receptor Related Protein 1 (NURR1) (AID 2282985; active = hit-call score of the fitted dose curve at least 0.9, where 1 is the maximum); conditions: HepG2 Attagene TRANS reporter, mRNA readout
# Outline: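 Chimeric NR-Gal4 fusion activity measured in HepG2 after 24 h treatment. Reporter transcripts detected by RT-PCR and capillary electrophoresis fluorescence; positive-direction curve fitting against DMSO.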
# Sequence of Transcriptional activator Myb (Homo sapiens) (P10242 whole entry, looked up): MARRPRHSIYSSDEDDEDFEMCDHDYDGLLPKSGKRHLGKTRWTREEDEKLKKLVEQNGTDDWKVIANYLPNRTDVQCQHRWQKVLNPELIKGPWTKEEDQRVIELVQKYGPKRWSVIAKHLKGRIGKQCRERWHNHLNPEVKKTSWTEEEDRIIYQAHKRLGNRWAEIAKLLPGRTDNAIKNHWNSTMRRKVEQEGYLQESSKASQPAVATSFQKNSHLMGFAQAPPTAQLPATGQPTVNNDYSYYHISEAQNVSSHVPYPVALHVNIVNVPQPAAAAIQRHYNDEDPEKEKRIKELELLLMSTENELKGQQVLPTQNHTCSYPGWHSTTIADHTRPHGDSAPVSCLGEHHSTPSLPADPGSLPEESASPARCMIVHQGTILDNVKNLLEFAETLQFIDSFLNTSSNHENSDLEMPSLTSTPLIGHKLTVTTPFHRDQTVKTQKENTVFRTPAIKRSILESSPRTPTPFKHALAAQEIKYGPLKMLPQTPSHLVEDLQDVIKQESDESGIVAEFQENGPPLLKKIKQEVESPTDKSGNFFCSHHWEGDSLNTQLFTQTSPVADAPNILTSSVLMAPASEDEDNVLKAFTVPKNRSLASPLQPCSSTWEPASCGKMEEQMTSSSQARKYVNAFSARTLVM
# Sequence of Nuclear receptor subfamily 4 group A member 2 (Homo sapiens) (P43354 whole entry, looked up, the tested form may be a part): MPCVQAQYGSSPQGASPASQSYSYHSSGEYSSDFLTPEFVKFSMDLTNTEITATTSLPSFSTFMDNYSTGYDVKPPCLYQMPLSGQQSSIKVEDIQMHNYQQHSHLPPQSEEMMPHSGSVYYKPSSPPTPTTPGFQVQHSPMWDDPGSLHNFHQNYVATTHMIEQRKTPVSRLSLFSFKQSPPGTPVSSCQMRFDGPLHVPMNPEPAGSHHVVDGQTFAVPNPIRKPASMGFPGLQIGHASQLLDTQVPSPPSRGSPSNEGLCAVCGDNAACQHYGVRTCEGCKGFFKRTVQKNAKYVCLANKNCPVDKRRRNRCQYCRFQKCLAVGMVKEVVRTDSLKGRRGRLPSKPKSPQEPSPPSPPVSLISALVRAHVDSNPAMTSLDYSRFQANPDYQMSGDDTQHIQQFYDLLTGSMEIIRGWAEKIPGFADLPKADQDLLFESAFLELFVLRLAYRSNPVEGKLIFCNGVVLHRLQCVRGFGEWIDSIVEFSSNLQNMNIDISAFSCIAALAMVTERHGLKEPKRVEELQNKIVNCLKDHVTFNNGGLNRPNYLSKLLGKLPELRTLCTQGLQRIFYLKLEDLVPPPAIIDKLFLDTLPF
# Sequence of Bile acid receptor (Homo sapiens) (Q96RI1 whole entry, looked up, the tested form may be a part): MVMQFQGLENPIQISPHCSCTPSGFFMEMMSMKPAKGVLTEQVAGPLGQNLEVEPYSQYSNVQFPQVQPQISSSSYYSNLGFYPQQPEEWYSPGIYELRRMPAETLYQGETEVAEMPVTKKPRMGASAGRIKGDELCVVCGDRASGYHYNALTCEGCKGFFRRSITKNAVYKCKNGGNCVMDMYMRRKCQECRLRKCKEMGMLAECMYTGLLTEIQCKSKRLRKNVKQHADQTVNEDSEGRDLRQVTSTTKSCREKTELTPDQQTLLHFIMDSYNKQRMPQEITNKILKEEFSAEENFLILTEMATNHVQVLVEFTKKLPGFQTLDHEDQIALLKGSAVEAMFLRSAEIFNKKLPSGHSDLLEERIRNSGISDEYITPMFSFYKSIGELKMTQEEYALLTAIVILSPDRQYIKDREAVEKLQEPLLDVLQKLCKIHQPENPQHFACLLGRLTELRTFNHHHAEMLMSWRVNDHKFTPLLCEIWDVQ
# Sequence of Nuclear respiratory factor 1 (Homo sapiens) (Q16656 whole entry, looked up): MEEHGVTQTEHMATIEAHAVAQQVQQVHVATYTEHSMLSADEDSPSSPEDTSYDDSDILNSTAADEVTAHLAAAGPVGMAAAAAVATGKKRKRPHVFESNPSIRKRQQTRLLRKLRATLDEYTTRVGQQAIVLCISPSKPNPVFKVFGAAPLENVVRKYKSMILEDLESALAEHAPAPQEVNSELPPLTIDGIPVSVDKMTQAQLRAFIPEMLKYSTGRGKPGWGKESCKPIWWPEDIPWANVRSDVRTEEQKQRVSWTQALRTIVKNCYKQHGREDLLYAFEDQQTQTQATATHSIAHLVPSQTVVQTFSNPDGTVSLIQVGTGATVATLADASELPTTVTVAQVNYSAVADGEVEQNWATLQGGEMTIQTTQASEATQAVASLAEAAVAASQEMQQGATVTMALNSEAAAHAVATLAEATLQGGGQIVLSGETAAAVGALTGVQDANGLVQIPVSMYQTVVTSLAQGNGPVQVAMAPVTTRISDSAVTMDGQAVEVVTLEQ
# Sequence of Oxysterols receptor LXR-beta (Homo sapiens) (P55055 whole entry, looked up, the tested form may be a part): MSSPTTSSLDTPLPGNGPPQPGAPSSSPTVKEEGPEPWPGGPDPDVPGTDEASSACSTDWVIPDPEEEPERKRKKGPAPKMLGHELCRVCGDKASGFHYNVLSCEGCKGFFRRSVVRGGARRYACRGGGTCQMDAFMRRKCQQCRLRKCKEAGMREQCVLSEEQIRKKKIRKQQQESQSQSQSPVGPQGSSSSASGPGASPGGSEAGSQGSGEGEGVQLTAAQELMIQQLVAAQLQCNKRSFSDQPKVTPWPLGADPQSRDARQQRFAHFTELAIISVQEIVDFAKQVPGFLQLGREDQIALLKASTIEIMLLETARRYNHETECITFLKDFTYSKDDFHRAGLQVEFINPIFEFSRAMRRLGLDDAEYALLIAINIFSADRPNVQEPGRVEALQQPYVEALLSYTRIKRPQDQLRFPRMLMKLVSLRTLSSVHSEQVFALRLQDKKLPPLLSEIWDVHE
# Sequence of Cellular tumor antigen p53 (Homo sapiens) (P04637 whole entry, looked up, the tested form may be a part): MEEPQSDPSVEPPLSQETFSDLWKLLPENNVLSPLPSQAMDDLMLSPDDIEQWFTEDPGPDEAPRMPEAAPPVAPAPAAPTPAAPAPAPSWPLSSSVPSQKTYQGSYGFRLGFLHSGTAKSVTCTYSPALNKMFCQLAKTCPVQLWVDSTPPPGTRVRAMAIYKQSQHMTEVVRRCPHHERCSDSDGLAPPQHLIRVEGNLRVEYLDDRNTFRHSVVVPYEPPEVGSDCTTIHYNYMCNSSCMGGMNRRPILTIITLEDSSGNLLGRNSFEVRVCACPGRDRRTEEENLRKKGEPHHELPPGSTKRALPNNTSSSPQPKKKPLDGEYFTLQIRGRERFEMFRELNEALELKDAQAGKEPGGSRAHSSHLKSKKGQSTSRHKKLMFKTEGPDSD
# Sequence of Glucocorticoid receptor (Homo sapiens) (P04150 whole entry, looked up, the tested form may be a part): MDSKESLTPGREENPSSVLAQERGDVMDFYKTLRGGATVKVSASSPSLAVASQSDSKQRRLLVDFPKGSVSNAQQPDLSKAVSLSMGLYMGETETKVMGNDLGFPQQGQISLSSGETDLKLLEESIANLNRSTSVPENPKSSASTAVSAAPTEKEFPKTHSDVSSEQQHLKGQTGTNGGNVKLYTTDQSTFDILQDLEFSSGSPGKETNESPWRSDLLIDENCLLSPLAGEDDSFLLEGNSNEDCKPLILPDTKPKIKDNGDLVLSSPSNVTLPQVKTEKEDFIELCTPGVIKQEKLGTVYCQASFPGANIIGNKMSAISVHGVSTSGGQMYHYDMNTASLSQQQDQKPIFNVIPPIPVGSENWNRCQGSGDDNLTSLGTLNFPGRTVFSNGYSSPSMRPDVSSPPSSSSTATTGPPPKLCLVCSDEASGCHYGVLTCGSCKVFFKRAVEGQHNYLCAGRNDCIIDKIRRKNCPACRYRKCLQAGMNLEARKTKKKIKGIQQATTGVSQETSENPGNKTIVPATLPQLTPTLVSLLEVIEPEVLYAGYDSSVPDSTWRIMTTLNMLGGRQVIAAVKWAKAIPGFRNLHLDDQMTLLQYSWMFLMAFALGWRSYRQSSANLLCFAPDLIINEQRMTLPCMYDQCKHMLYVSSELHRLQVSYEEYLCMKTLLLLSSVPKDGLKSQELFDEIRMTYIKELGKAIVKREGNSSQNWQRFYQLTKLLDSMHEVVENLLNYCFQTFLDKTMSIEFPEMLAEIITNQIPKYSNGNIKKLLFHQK
# Sequence of Myc proto-oncogene protein (Homo sapiens) (P01106 whole entry, looked up): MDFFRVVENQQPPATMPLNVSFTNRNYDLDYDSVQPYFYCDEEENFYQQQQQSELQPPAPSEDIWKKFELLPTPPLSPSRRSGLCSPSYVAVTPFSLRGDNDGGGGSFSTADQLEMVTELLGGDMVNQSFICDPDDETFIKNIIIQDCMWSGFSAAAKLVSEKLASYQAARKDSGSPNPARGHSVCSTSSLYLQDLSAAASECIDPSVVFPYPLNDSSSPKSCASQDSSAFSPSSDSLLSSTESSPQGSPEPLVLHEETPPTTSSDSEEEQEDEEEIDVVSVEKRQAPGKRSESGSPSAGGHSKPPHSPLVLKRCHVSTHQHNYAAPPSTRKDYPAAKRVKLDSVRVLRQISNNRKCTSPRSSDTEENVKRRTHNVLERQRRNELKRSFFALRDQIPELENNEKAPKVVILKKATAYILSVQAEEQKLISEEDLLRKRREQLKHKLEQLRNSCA
# Sequence of Oxysterols receptor LXR-alpha (Homo sapiens) (Q13133 whole entry, looked up, the tested form may be a part): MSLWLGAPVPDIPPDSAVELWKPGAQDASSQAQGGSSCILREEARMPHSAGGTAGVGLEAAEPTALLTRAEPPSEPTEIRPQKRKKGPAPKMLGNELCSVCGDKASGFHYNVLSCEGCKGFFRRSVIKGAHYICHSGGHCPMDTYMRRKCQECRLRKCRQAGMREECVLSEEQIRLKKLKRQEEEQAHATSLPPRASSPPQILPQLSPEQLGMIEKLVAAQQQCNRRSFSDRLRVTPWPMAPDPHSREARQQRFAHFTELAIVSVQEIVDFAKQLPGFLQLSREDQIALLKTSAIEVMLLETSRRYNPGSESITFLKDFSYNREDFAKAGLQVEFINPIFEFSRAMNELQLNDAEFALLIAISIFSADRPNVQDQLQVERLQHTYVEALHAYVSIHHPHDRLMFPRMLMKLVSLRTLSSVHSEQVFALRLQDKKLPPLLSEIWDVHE
structure (smiles),measurement,setting,value
COC(N)=O,outcome,[1],inactive
same,outcome,[2],inactive
same,outcome,[3],inactive
same,outcome,[4],inactive
same,outcome,[5],inactive
same,outcome,[6],inactive
same,outcome,[7],inactive
same,outcome,[8],inactive
same,outcome,[9],inactive
same,outcome,[10],inactive
same,outcome,[11],inactive
CCCCN(CCCC)N=O,outcome,[1],inactive
same,outcome,[12],inactive
same,outcome,[2],inactive
same,outcome,[3],inactive
same,outcome,[4],inactive
same,outcome,[5],inactive
same,outcome,[6],inactive
same,outcome,[7],inactive
same,outcome,[8],inactive
same,outcome,[9],inactive
same,outcome,[13],inactive
same,outcome,[10],inactive
same,outcome,[11],inactive
same,outcome,[14],inactive
same,outcome,[15],inactive
c1cc2c3c(cccc3c1)CC2,outcome,[1],inactive
same,outcome,[16],inactive
same,outcome,[3],inactive
same,outcome,[17],inactive
same,outcome,[5],inactive
same,outcome,[6],inactive
same,outcome,[7],inactive
same,outcome,[8],inactive
same,outcome,[9],inactive
same,outcome,[10],inactive
same,outcome,[11],inactive
same,outcome,[14],inactive
same,outcome,[18],inactive
same,outcome,[15],inactive
ClC1=C(Cl)C2(Cl)C3C(Cl)C(Cl)CC3C1(Cl)C2(Cl)Cl (stereo not drawn),AC50,[1],100 µM (active)
same,AC50,[12],54.7 µM (active)
same,outcome,[16],inactive
same,outcome,[4],inactive
same,outcome,[17],inactive
same,outcome,[5],inactive
same,outcome,[6],inactive
same,outcome,[7],inactive
same,outcome,[8],inactive
same,outcome,[9],inactive
same,AC50,[13],14.8 µM (active)
same,outcome,[10],inactive
same,outcome,[11],inactive
same,AC50,[14],30.3 µM (active)
same,AC50,[15],28.6 µM (active)
Cn1[nH]nnc1=S,outcome,[12],inactive
same,outcome,[16],inactive
same,outcome,[4],inactive
same,outcome,[17],inactive
same,outcome,[19],inactive
same,outcome,[5],inactive
same,outcome,[6],inactive
same,outcome,[7],inactive
same,outcome,[8],inactive
same,outcome,[9],inactive
same,outcome,[13],inactive
same,outcome,[10],inactive
same,outcome,[11],inactive
FC(F)(F)C(F)(C(F)(F)F)C(F)(F)C(F)(F)CC1CO1 (stereo not drawn),outcome,[12],inactive
same,outcome,[16],inactive
same,outcome,[3],inactive
same,outcome,[4],inactive
same,outcome,[17],inactive
same,outcome,[5],inactive
same,outcome,[6],inactive
same,outcome,[7],inactive
same,outcome,[8],inactive
same,outcome,[9],inactive
same,outcome,[13],inactive
same,outcome,[10],inactive
same,outcome,[11],inactive
same,outcome,[14],inactive
same,outcome,[18],inactive
same,outcome,[15],inactive
Nc1ccc([N+](=O)[O-])cc1Cl,outcome,[12],inactive
same,outcome,[2],inactive
same,outcome,[16],inactive
same,outcome,[3],inactive
same,outcome,[17],inactive
same,outcome,[5],inactive
same,outcome,[6],inactive
same,outcome,[7],inactive
same,outcome,[8],inactive
same,outcome,[9],inactive
same,outcome,[10],inactive
same,outcome,[11],inactive
same,outcome,[14],inactive
same,outcome,[18],inactive
same,outcome,[15],inactive
CCCCc1ccc(O)cc1,outcome,[1],inactive
same,outcome,[12],inactive
same,outcome,[4],inactive
same,outcome,[17],inactive
same,outcome,[19],inactive
same,outcome,[5],inactive
same,outcome,[6],inactive
same,outcome,[7],inactive
same,outcome,[8],inactive
same,outcome,[9],inactive
same,outcome,[10],inactive
same,outcome,[11],inactive
CC(O)C#N (stereo not drawn),outcome,[1],inactive
same,outcome,[12],inactive
same,outcome,[2],inactive
same,outcome,[3],inactive
same,outcome,[4],inactive
same,outcome,[5],inactive
same,outcome,[6],inactive
same,outcome,[7],inactive
same,outcome,[8],inactive
same,outcome,[9],inactive
same,outcome,[13],inactive
same,outcome,[10],inactive
same,outcome,[11],inactive
Oc1ccc(I)cc1,outcome,[1],inactive
same,outcome,[12],inactive
same,outcome,[16],inactive
same,outcome,[4],inactive
same,outcome,[17],inactive
same,outcome,[19],inactive
same,outcome,[5],inactive
same,outcome,[6],inactive
same,outcome,[7],inactive
same,outcome,[8],inactive
same,outcome,[9],inactive
same,AC50,[13],67.3 µM (active)
same,outcome,[10],inactive
same,outcome,[11],inactive
